Growth inhibition data for 21 molecules are collected here from PubChem BioAssay (NCI).

The panel holds about 79,000 compounds, 15% with a hit somewhere; the sample as a whole holds those more often. Unmarked numbers belong to inactive results. Active and inactive are the calls of the source. Cut-off read from the data, not from the text of the source: active = growth inhibition above about 70%; inactive = the rest.

Test [1] can be described thus: NCI Yeast Anticancer Drug Screen. Data for the rad50 strain (AID 155).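 Note: 0% = growth of vehicle-only cultures of the same strain.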 The note with it: S. cerevisiae rad50 strain growth inhibition; at 50.0 µM; stronger effect = higher value. A digest of the protocol:
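A DNA repair-deficient yeast mutant serves as the test organism; compound-induced growth inhibition is calculated against vehicle-treated cells.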

Test [2] is described as follows: NCI Yeast Anticancer Drug Screen. Data for the mec2-1 strain (AID 157). The note with it: S. cerevisiae mec2-1 strain, at 50.0 µM, stronger effect = higher value. A digest of the protocol:
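Test agents were screened against the mec2-1 yeast strain, with defined DNA repair or cell cycle alteration. Growth was scored as inhibition against vehicle-only controls.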

The nature of test [3]: NCI Yeast Anticancer Drug Screen. Data for the sgs1 mgt1 strain (AID 161).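 Note: 0% = growth of cultures given vehicle only.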 The note with it: S. cerevisiae sgs1 mgt1 strain, at 50.0 µM, stronger effect = higher value. A digest of the protocol:
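Read-out: growth inhibition vs vehicle controls. Cells: mutant yeast strain deficient in DNA damage repair.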

Test [4] in a line: NCI Yeast Anticancer Drug Screen. Data for the cln2 rad14 strain (AID 165).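 Note: 0% = growth equal to vehicle treated cultures.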 The conditions noted are these: S. cerevisiae cln2 rad14 strain, at 50.0 µM, stronger effect = higher value. In a few lines:
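Growth of compound-exposed yeast (cln2 rad14 genotype) measured and expressed as inhibition relative to vehicle.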

A short description of test [5]: NCI Yeast Anticancer Drug Screen. Data for the bub3 strain (AID 167). The note with it: S. cerevisiae bub3 mutant strain, at 50.0 µM, stronger effect = higher value. In a few lines: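 Inhibition values come from growth of compound-treated mutant yeast normalised to vehicle-treated controls.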
A short description of test [6]: NCI Yeast Anticancer Drug Screen. Data for the mlh1 rad18 strain (AID 175). The note with it: S. cerevisiae mlh1 rad18 strain growth inhibition; at 50.0 µM; stronger effect = higher value. A digest of the protocol: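 In this whole-cell yeast screen, a strain with altered DNA damage repair is challenged with compound, and its growth is measured against matched vehicle-treated controls.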

Take `Brc1cc(Br)cc(-c2nnc(-c3ccc4ccccc4c3)o2)c1`: the growth inhibition was -3.5% in test [1]; -20.8% in test [2]; -2.45% in test [3]; 3.25% in test [4]; 3% in test [5]; 4.55% in test [6].
As to `COC(=O)C1CC(=O)N(C)c2sc(C)c(C)c2C1=O` (stereo unspecified), the growth inhibition is 83.9% (active) in test [1]; 94.5% (active) in test [2]; 89% (active) in test [3]; 36.5% in test [4]; 87.7% (active) in test [5]; 95.7% (active) in test [6].
Consider `C/C(=N\O)c1sc(-n2nc(-c3ccccc3)cc2-c2ccccc2)nc1C`, for which the growth inhibition in test [1] is 13.7%; in test [2], 4.2%; in test [3] it was 37.6%; in test [4], 25.4%; in test [5] it was 30.6%; in test [6], 19.3%.
In the case of `CCc1ccccc1NC(=O)CCc1nc(=S)[nH][nH]1`, the growth inhibition was -24.8% in test [1]; 9.6% in test [2]; 2.9% in test [3]; 32.4% in test [4]; 20.1% in test [5]; 6.15% in test [6].
Regarding `Cc1cccc2c1c1ccc3c(c1n2C)C(=O)C=CC3=O`, the growth inhibition in test [1] was 5.05%; in test [2], -12.4%; in test [3] it was 4.6%; in test [4], 18.6%; in test [5] it was -11.2%; in test [6] it was -5%.
In the case of `C[C@]12CCC(=O)C=C1CC[C@@H]1[C@@H]2CC[C@]2(C)C(=O)NC(=O)C[C@@H]12`, the growth inhibition in test [1] is -1.65%; in test [2], -15.8%; in test [3], 32.6%; in test [4], 24.9%; in test [5], -3%; in test [6], -16.9%.
`CC(=O)OCC12CCC(C)=CC1O[C@H]1[C@@H](OC(C)=O)[C@H](OC(C)=O)[C@]2(C)[C@@]12CO2` (stereo partly specified): the growth inhibition in test [1] is 24.6%; in test [2], -17.4%; in test [3] it was -19.6%; in test [4], 42.4%; in test [5], -14.6%; in test [6] it was 30.9%.
On to `CC(C)(CN1CCCCC1)C(=O)/C=C/c1ccc(Cl)cc1`, for which the growth inhibition in test [1] is 34.6%; in test [2] it was 11.9%; in test [3] it was 36.2%; in test [4], 38.5%; in test [5] it was 12.6%; in test [6] it was 46.7%.
For `C#CC(C)(O)CCCCCCC` (stereo unspecified), the growth inhibition is 18.3% in test [1]; -27.1% in test [2]; 4% in test [3]; -22.8% in test [4]; -12.4% in test [5]; 5% in test [6].
Consider `Cc1nn(-c2ccccc2)c2c1CC(=O)Nc1ccccc1-2`, for which the growth inhibition in test [1] was -14.1%; in test [2], -29.1%; in test [3], -11.5%; in test [4], -26.8%; in test [5] it was -37.6%; in test [6], 9.15%.
As to `Cc1ccc(CCCC(=O)O)cc1C`, the growth inhibition is -21.6% in test [1]; 2.65% in test [2]; -7.05% in test [3]; 10.6% in test [4]; -44.2% in test [5]; -13.8% in test [6].
In the case of `O=C1NC(N2CCCC(CO)C2)=N/C1=C\c1ccccc1` (stereo unspecified), the growth inhibition in test [1] was -15.6%; in test [2] it was -2.85%; in test [3], 10%; in test [4], 7.6%; in test [5] it was 7.15%; in test [6], -33.7%.
`CC1=C(C(=O)Nc2ccc([N+](=O)[O-])cc2)C(c2cccc([N+](=O)[O-])c2)C(C(=O)Nc2ccc([N+](=O)[O-])cc2)=C(C)N1`: the growth inhibition in test [1] is -9.25%; in test [2], -4.4%; in test [3], 12.9%; in test [4], -17.1%; in test [5], -15.3%; in test [6], -15.1%.
With `CC1(C)CC(=O)C(CC(C(=O)C(=O)Nc2cc(C(F)(F)F)ccc2Cl)C(=O)c2ccco2)C(=O)C1` (stereo unspecified), the growth inhibition is -1.55% in test [1]; 30.1% in test [2]; 18.9% in test [3]; -22.4% in test [4]; 13% in test [5]; 19.1% in test [6].
For `NNC(=O)c1nc[nH]c1C(=O)NN`, the growth inhibition in test [1] was 2.95%; in test [2] it was -2.6%; in test [3], 21.5%; in test [4] it was -14.3%; in test [5] it was -7.6%; in test [6] it was 32%.
Take `COc1ccc2nc(C)cc(N=[N+]=[N-])c2c1`: the growth inhibition is -34.6% in test [1]; 1.45% in test [2]; -16.5% in test [3]; -46.5% in test [4]; 8.55% in test [5]; 10.6% in test [6].
`O=c1ccc2ccc(O)cc2o1`: the growth inhibition in test [1] was -1.45%; in test [2] it was -6.7%; in test [3], 0.9%; in test [4], 2.05%; in test [5], -4.65%; in test [6], -11.8%.
With `C/C(CCC1CCCCC1)=N/Nc1ccc([N+](=O)[O-])cc1[N+](=O)[O-]`, the growth inhibition is 24% in test [1]; 8.9% in test [2]; 22.8% in test [3]; 16.5% in test [4]; 6.95% in test [5]; 5.55% in test [6].
As to `O=C1CC2(CCCc3sccc32)C(=O)N1` (stereo unspecified), the growth inhibition in test [1] was -11.2%; in test [2] it was -1.65%; in test [3], 1.55%; in test [4], -21.1%; in test [5], -5.6%; in test [6], -14.1%.
Consider `COc1cc(CCC(C)=O)ccc1OC(=O)c1c(-c2c(F)cccc2Cl)noc1C`, for which the growth inhibition is 1.85% in test [1]; -12.2% in test [2]; 14.3% in test [3]; 19.3% in test [4]; 10.3% in test [5]; 3.5% in test [6].
Take `CCCC(=O)Oc1cccc(C)c1`: the growth inhibition in test [1] is 15.7%; in test [2], 4.75%; in test [3] it was 0.1%; in test [4] it was 14.6%; in test [5] it was 0.1%; in test [6], -17.8%.
